# This excerpt belongs to a sample that is enriched for hits.
# TTR transcr act = TTR transcription activators in neuroblastoma reporter cells, primary screen, cell-based, luminescence, SH-SY5Y, TTR promoter Gaussia luciferase | 100% = recombinant luciferase protein wells | activation, % at 16.7 µM | 1.3% of 92,000 active | AID 1117267, 2014;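 active = activation above the mean of all tested compounds plus 3 SD, cut at about 9.5% in these data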;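 note: cells exposed to compounds for one day before reading; 0% = median of all test compound wells on the plate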
# HuH7 TTR inh = TTR promoter reporter inhibitors in hepatoma cells, counter-screen for TTR transcription activator project, cell-based, luminescence, HuH7 hepatoma; shares compounds with TTR transcr act; HuH7 TTR promoter-Gaussia luciferase reporter; inhibition, % at 16.7 µM; 4% of 1,100 active;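 active = average inhibition above the solvent-only control wells' mean plus 3 SD, cut at about 15% in these data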;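 note: 0% = cells with DMSO only and 100% = cells with inhibitor control FD; inhibitors lower well luminescence so higher value means more inhibition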
# TTR act confirm = TTR transcription activators, retest, confirmation, cell-based, luminescence, SH-SY5Y, triplicate | shares compounds with TTR transcr act | SHSY5Y TTR promoter Gaussia luciferase; 100% = purified Lucia enzyme wells, no cells | activation, % at 16.7 µM | 1,100 tested, under 10 active | AID 1117280, 2014;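 active = mean activation above a set limit taken from the earlier primary screen, cut at about 11% in these data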;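 note: 0% = DMSO-treated cells and 100% = recombinant Lucia luciferase without cells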
# An asterisk follows results filed as active.
SMILES,TTR transcr act,others
CN(CCc1ccccc1)C(=O)c1cccc(NC(=O)Cc2cccc(NC(=O)C3CCN(C(=O)C4CC4)CC3)c2)c1,0.1,
O=C(NCCCn1ccnc1)/C(=C\c1cccs1)NC(=O)c1ccccc1,1.1,
CC1(C(=O)Nc2ccc3c(c2)OCCO3)CCN1Cc1ccccc1OC(F)F (stereo unspecified),-0.6,
COc1cccc(CNC(=O)[C@@H]2CCCN2C(=O)[C@H]2CCCCN2C(=O)c2ccc(Cl)cc2)c1,-0.5,
O=C(NC(=S)Nc1ccc2oc(=O)ccc2c1)c1ccccc1F,0.7,
O=c1[nH]c2cc3c(cc2cc1CN(Cc1nnnn1CC1CCCO1)C1CCCCC1)OCO3 (stereo unspecified),3.6,
COc1ccc(N(C(=O)Cc2cccs2)C(C(=O)NC2CCCC2)c2ccncc2)cc1 (stereo unspecified),18.3*,HuH7 TTR inh=-5.7;TTR act confirm=-0.6
O=C(CNC(=O)c1[nH]cnc1C(=O)N[C@@H](Cc1ccccc1)C(=O)OCc1ccccc1)OCc1ccccc1,5.0,
O=S(=O)(Nc1ccc2c(c1)OCO2)c1ccccc1,-0.3,
CC(Sc1nnc(-c2ccncc2)n1C)C(=O)Nc1ccc(N2CCOCC2)cc1 (stereo unspecified),3.2,
O=C(O)Cc1csc2ccccc12,11.8*,HuH7 TTR inh=-10.5;TTR act confirm=0.6
CC(=O)/C(=N\Nc1ccc(C)cc1)N1CCOCC1,0.2,
CCSc1nc(C)c(C(C)=O)cc1C#N,0.0,
COc1ccc(C(=O)NCCS(=O)(=O)N2CCc3ccccc3C2)c(OC)c1,-0.5,
O=C(O)CCNS(=O)(=O)c1ccccc1,0.4,
CCCCC1CCC(c2nc(-c3cccnc3)no2)CC1 (stereo unspecified),13.5*,HuH7 TTR inh=0.7;TTR act confirm=0.0
Cc1ccc(C2=NCCn3c2c2ccc(C(F)(F)F)cc2[n+]3[O-])cc1,2.1,
COc1ccc(NC(=O)CSc2nccn2Cc2ccccc2)c(OC)c1,-1.8,
COC(=O)CC1C(=O)NCCN1C(=O)OC(C)(C)C (stereo unspecified),-1.5,
Cc1cc(=O)[nH]c(SCC(=O)Nc2ccc(S(=O)(=O)N3CCCCC3)cc2)n1,12.9*,HuH7 TTR inh=-1.7;TTR act confirm=0.1
CCOC(=O)c1ccc(NC(=O)N2CC(C)OC(C)C2)cc1 (stereo unspecified),1.6,
COc1ccc(OC)c(C2=NOC(C(=O)NCc3ccccn3)C2)c1 (stereo unspecified),2.9,
COc1ccc(Cc2nnc(NC(=O)c3ccc(OC(C)=O)cc3)s2)cc1OC,5.3,
CCOc1ccc(NC(=O)CN(C)C(=O)C2CC(=O)N(CCc3ccccc3)C2)cc1OCC (stereo unspecified),24.6*,HuH7 TTR inh=-14.5;TTR act confirm=0.9
CN(C)S(=O)(=O)c1cc(NC(=O)CSc2cccc[n+]2[O-])ccc1Cl,0.9,
SMILES,TTR transcr act,others
CCOC(=O)C1(C)CCN1C(=O)c1ccc(C(F)(F)F)cc1 (stereo unspecified),0.2,
CC(=O)N/C(=C\c1ccccc1)C(=O)OCC(=O)NC(=O)c1ccccc1,15.0*,HuH7 TTR inh=3.2;TTR act confirm=0.7
CCCCOc1ccc(Cc2c(O)nc(SC)[nH]c2=O)cc1,9.9*,HuH7 TTR inh=-22.0;TTR act confirm=0.6
Cc1cc(C)c(OCC(=O)Nc2ccccc2N2CCOCC2)c(C)c1,-2.2,
Cc1ccnc2nc(C(=O)Nc3nc4ccccc4s3)nn12,4.7,
CCC1(C)Cc2sc3c(=O)[nH]c(=S)[nH]c3c2CO1 (stereo unspecified),17.9*,HuH7 TTR inh=-10.2;TTR act confirm=0.3
CS(=O)(=O)c1ccc2nc(NC(=O)C3CC(=O)N(c4ccc(F)cc4)C3)sc2c1 (stereo unspecified),0.3,
CCOC(=O)[C@H]1[C@H]2COc3ccc(C)cc3[C@@H]2N2C(=O)[C@@H](CO)NC(=O)[C@@]12C,1.3,
NC(=O)c1ccc(NC(=O)c2ccc3c(c2)OCO3)cc1,1.2,
CS(=O)(=O)c1ccccc1C(=O)N(CCc1ccccc1)Cc1ccccc1,-1.5,
CCOc1cc2[nH]c(=S)n(CCCCC(=O)NCc3ccco3)c(=O)c2cc1OCC,1.1,
CCNC(=S)NNC(=O)c1csc(C(C)C)c1,-1.0,
Cn1c(=O)c2c(nc(SCCN3CCCCC3)n2C)n(C)c1=O,1.4,
O=C(Cc1cccc(NC(=O)C2CCCN(C(=O)C3CC3)C2)c1)Nc1ccc(C(=O)N2CCCCC2)cc1 (stereo unspecified),0.8,
O=C(NCCc1ccc(Cl)cc1)c1ncn[nH]1,0.1,
Cc1nc2ccccc2n1CC(=O)NCCN1CCCC1,0.0,
Cc1ccc2cccc(S(=O)(=O)Nc3ccc4c(c3)OCO4)c2n1,14.0*,HuH7 TTR inh=-19.2;TTR act confirm=1.9
Cc1cccc(CS(=O)(=O)Cc2ccc(C(=O)NCc3ccccc3)o2)c1,1.4,
COc1cc(C(=O)NNC(=O)C2CC=CCC2C(=O)O)cc(OC)c1OC (stereo unspecified),-1.6,
